# Test results reported in PubChem BioAssay AID1878 (Sanford-Burnham Center for Chemical Genomics, 2009).
# The campaign covered roughly 1,000 compounds. About 200 (20%) were called active. A selection follows. Potency and affinity values are given separately. A number with no mark means an inactive call. No stated cut-off is given here; in the data, active means inhibition above about 55%; inactive means the rest.
# Biological target: Dual specificity protein phosphatase 3 (Homo sapiens) (UniProt P51452)
# Sequence (P51452 whole entry, looked up): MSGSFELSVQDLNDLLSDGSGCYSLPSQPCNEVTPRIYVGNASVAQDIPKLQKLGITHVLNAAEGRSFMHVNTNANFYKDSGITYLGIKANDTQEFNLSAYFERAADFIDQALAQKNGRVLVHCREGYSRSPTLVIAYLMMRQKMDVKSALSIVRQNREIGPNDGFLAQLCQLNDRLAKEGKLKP
# Assay: VHR1 phosphatase inhibitors, biochemical (AID 1878)
# Details: recombinant VHR phosphatase, fluorogenic substrate; at 13.3 µM; hits give high values
row,Compound,inhibition
1,COc1ccc(C(CC(=O)Nc2ccccn2)N2Cc3ccccc3C2=O)cc1 (stereo not given),2.3%
2,CCOC(=O)C1(CCOc2ccccc2)CCN(CC(O)CO)CC1 (stereo not given),-7.8%
3,COc1ccc(NC2CCCN(C(=O)c3oc(C)cc3C)C2)cc1OC (stereo not given),1.1%
4,C=CCN1C(=O)C2(OCCO2)c2cc(C)ccc21,-6.3%
5,CCN(CC)CCCNC(=O)c1oc2ccc3c(c2c1C)C(O)CC(C)(C)O3 (stereo not given),-1.6%
6,COc1cccc(-c2coc3cc4oc(=O)c(CCC(=O)O)c(C)c4cc23)c1,-0.1%
7,O=C(COc1ccc2c(-c3ccccc3)cc(=O)oc2c1)Nc1ccc(CCO)cc1,84.8% (active)
8,Cc1ccc(NC(=O)CCNC(=O)c2ccccc2Cl)nc1,1.9%
9,COc1cc(/C=N/Nc2ccc([N+](=O)[O-])cn2)cc(OC)c1O,-5.7%
10,CC1=C(C(=O)OC(C)C)C(c2ccccc2)NC(=O)N1C (stereo not given),6.5%
11,O=C(N/N=C/c1cccnc1)c1cccc(NC(=O)c2ccc(Cl)cc2)c1,92.9% (active)
12,CCOc1ccccc1N(C(=O)c1ccco1)C(C(=O)NC1CCCC1)c1cccs1 (stereo not given),14.1%
13,Cc1ccc(C)c(NC(=O)C(c2ccccc2)N2CCOCC2)c1 (stereo not given),6.5%
14,CCOc1ccc(C(=O)N2CCC3(CC2)NCCc2[nH]cnc23)cc1,-8.9%
15,CN(C)CCCNC(=S)N(CCCN(C)C)Cc1cc2cc3c(cc2[nH]c1=O)OCO3,-11.5%
16,O=C(NCc1ccc(F)cc1)C(=O)c1cn(CC(=O)N2CCCC2)c2ccccc12,-3%
17,Cn1c(SCC(=O)c2ccc3c(c2)Cc2ccccc2-3)nnc1-c1ccccc1,83.7% (active)
18,COc1cccc(N2CCN(c3ccc4nnc(CCC(=O)Nc5ccc(F)cc5F)n4n3)CC2)c1,6.6%
19,CN(C)CCN(CC1CCCN(Cc2ccccc2F)C1)C(=O)Cc1ccccc1F (stereo not given),-15.2%
20,O=C(O)C1Nc2c(O)cc(Cl)c([N+](=O)[O-])c2C2C=CCC12 (stereo not given),92.7% (active)
21,CCOc1ccc(-c2cc(C(=O)NCCCN3CCCC3)c3ccccc3n2)cc1,-16.4%
22,C/C(=N\NC(=O)C1CCCC1)c1ccc(Cl)cc1,3.5%
23,O=C(CN1CCN(S(=O)(=O)c2ccc(Br)cc2)CC1)c1ccc(O)c(O)c1,-4.1%

row,Compound,inhibition
1,Cn1c(=O)[nH]c(=O)c2c1nc(N1CCNCC1)n2Cc1ccccc1Cl,0.7%
2,CC(=O)COC(=O)C1=NN(c2ccccc2)C(=O)CC1,8.8%
3,O=C(Nc1cccc(-n2cnnn2)c1)c1ccc(Cl)cc1Cl,3.8%
4,COc1cc(NC(=O)c2cnc(NCc3ccccc3)nc2C)cc(OC)c1OC,-1.7%
5,C/C(=N\NC(=O)c1cc(O)cc(O)c1)c1ccc(NC(=O)Cc2ccccc2)cc1,96.6% (active)
6,COc1ccc(N2CCN(c3ncnc4scc(-c5ccccc5)c34)CC2)cc1,16.6%
7,CCOc1cc2[nH]c(=S)n(Cc3ccc(C(=O)NCCCOC)cc3)c(=O)c2cc1OCC,11.5%
8,O=[N+]([O-])c1ccc(Oc2cccc3cccnc23)c(Cl)c1,-14.5%
9,COc1ccc(OC)c2c(C)cc(C)nc12,-3.6%
10,Cc1cc(OCC(=O)Nc2ccc(N3CCN(C(=O)c4ccco4)CC3)cc2)cc(C)c1Cl,94.6% (active)
11,N=C1/C(=C/c2ccc(-c3cccc(C(=O)O)c3)o2)C(=O)N=C2SC=C(c3ccccc3)N12,79.5% (active)
12,O=c1[nH]c2ccccc2nc1/C=C/c1ccc(Cl)cc1,14.9%
13,CCC1CCCCN1C(=O)c1ccc(OC2CCN(C(=O)CCOC)CC2)cc1 (stereo not given),-6.7%
14,COc1nc(C)cc(C)c1S(=O)(=O)c1ccccc1,6.1%
15,CN(c1ccc(C(=O)N2CCCCC2)cc1)S(C)(=O)=O,27%
16,Cc1ccc(OCCCCN2CCCCC2)c(C)c1,5.4%
17,O=c1oc(-c2ccccc2Cl)nc2ccsc12,5.6%
18,O=C(CN1CCCCCC1)N/N=C/c1ccc2ccccc2c1,-6.1%
19,O=C(NCc1ccc(F)cc1)C1CCN(S(=O)(=O)c2cccc3nonc23)CC1,4.8%
20,CC(NC(=O)C(=O)N1CCCCC1)C(c1cccs1)N1CCN(C)CC1 (stereo not given),-4.5%
21,CC1=C(C(=O)OCC2CCCCC2)C(c2ccc(F)cc2)NC(=O)N1 (stereo not given),-8.4%
22,Cc1cc(Cl)cc(Cl)c1OCCN1CCCC1,-2.7%
